MPTP block = permeability transition pore inhibition; isolated mouse mitochondria, Ca2+ swelling absorbance, 30 min; 360,000 tested, 1.4% active; inhibition, % at 10 µM;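 active = inhibition of 50% or more, scaled per plate between neutral and stimulator controls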;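 note: 0% = DMSO wells given calcium and 100% = 1 mM EGTA wells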
SUMO Mot1 rescue = blocks SUMOylation pathway, rescuing yeast Mot1-301 growth; AID 2716; growth rescue, % at 18.8 µM; S. cerevisiae Mot1-301 growth rescue, ATP luminescence, 38.5C; percent above DMSO median, 100 means doubled; 320,000 tested, 1% active;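 active = every valid replicate shows activation above 250% relative to neutral control wells; inactive = the rest, any valid replicate at or below 250%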;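 note: OY570 slx delta 5 strain wells were the positive control but not used for scaling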
FAS-TE inh = blocks the thioesterase domain of human fatty acid synthase. inhibition, % at 15 µM. recombinant FAS-TE, OMFH fluorogenic substrate, fluorescence endpoint. P49327. 360,000 tested, 0.67% active;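 active = compounds whose normalised, plate-corrected inhibition of enzyme fluorescence in the single-dose primary screen is 50% or more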;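 note: 0% = DMSO with enzyme and 100% = substrate without enzyme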
aDG glyco up = increases alpha dystroglycan glycosylation; Pro5-aDG cells, alpha-DG glycosylation AlphaScreen (IIH6); 0% Pro5, 100% B10-LARGE cell signal; activation, % at 10 µM; 360,000 tested, 0.22% active; AID 624168;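 active = activation of at least 8% versus controls, or a plate z-score of at least 8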;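 note: Pro5 are CHO cells carrying HIG-tagged alpha-DG that lacks glycosylation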
Cardio protect = myocardial damage modulation in H9c2 cells. protection from H2O2 cell death, % at 20 µM. 360,000 tested, 0.63% active. H9c2 cardiomyocytes, H2O2 injury protection, ATPLite, 2 h;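 active = compounds giving at least 50% protection of heart cells from peroxide-induced death in the single-dose screen, raw or plate-pattern-corrected value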;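 note: 0% = DMSO wells with peroxide and 100% = DMSO wells without peroxide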
CR mimetic SO = caloric restriction mimetics inhibiting age-related superoxide in yeast; AID 2690; 330,000 tested, 0.18% active; superoxide response (% of plate mean), % at 10 µM; S. cerevisiae aged cells, superoxide DHE fluorescence; stronger effect = lower value;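 active = superoxide response under a set limit, about three screen SD below normal, cut at about 65% in these data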;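 note: yeast aged for seven days with compound at 30 °C before DHE staining; 100% = average MFI of all compound-treated wells on the plate with controls excluded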
Rh123 counter = membrane potential counter-screen of mitochondrial pore inhibitors; shares compounds with MPTP block; isolated mitochondria, Rhodamine 123 fluorescence; inhibition, % at 10 µM; 5,000 tested, 78% active; in the data active = inhibition above about 22%;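 note: 0% = DMSO vehicle and 100% = positive control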
MPTP abs DR = dose response confirmation of mitochondrial permeability transition pore inhibitors; 780 tested, 58% active; shares compounds with MPTP block; IC50, µM; AID 651561; isolated mitochondria swelling, absorbance; in the data active = IC50 below about 20 µM
MPTP counter DR = MPTP inhibitor counter-screen activity, dose response | AID 651564 | IC50, µM | isolated mitochondria counterscreen, fluorescence read-out | 780 tested, 49% active | shares compounds with MPTP block; in the data active = IC50 below about 80 µM
* marks the source's active call; other numbers are inactive results; i = inactive; . = no result given. A selection: hits, their analogues and other compounds. The true share with any hit is near 3.8%.

SMILES | MPTP block | SUMO Mot1 rescue | FAS-TE inh | aDG glyco up | Cardio protect | CR mimetic SO | Rh123 counter | others
C#CCOCCOCCOCCNc1nc(N2CCN(C(=O)[C@H](CCCCN)n3cc(CN)nn3)CC2)nc(N2CCN(C(=O)[C@H](CCCN=C(N)N)n3cc(C(N)[C@H](C)CC)nn3)CC2)n1 (stereo not given in full) | 84* | -15 | -10 | 0 | 2 | 78 | -9 | MPTP abs DR=i;MPTP counter DR=>80
CCOc1cc(OCC)cc(C(=O)N2CCC[C@@H]2C(=O)N2CCC[C@H]2C(=O)NCc2ccncc2)c1 | 1 | . | -10 | 0 | . | . | .
O=C1NN(c2cccc(Br)c2)C(=O)/C1=C/c1ccc(-c2cc([N+](=O)[O-])ccc2O)o1 | 79* | 11 | 1 | 0 | -2 | 119 | -2
COc1cccc(C(NC(C)=O)c2nc(-c3cccc(O)c3)cs2)c1 (stereo not given) | 0 | . | 0 | 0 | 0 | . | .
CC(C)(O)C#Cc1ccc(CN2CCC(n3nccc3NC(=O)C3CC3)CC2)cc1 | 2 | 14 | -10 | 0 | 3 | 82 | .
O=C(N/N=C\c1c(O)ccc2ccccc12)c1ccc(S(=O)(=O)N2CCCCC2)cc1 | 95* | 3 | 25 | 0 | 22 | 102 | 70*
O=C(NC1CCCC1)c1cc(-c2cccc(Cl)c2)on1 | 0 | 4 | 12 | 0 | 2 | 94 | .
Cc1ccc(NC(=O)COC(=O)c2ccccc2Cl)cc1S(=O)(=O)N(C)C | -1 | -16 | 10 | 0 | -5 | 108 | .
COc1ccccc1C#Cc1cnc2c(c1)C(=O)N([C@H](C)CO)C[C@@H](C)[C@@H](CN(C)C(=O)c1ccc3c(c1)OCO3)O2 | 0 | . | -7 | 0 | -9 | . | .
Cc1ccc(CN2CCC(n3nccc3NC(=O)C3CCOC3)CC2)cc1C (stereo not given) | 0 | -4 | -2 | 0 | 3 | 94 | .
CC(C)=C(NC(=O)c1ccccc1)C(=O)NC(Cc1ccccc1)C(=O)O (stereo not given) | -2 | -2 | -7 | 0 | -2 | 97 | .
CCN1/C(=C/c2ccc3cc(C)ccc3[n+]2CC)Sc2cc(C)c(C)cc21 | 106* | . | -39 | 4 | -20 | . | 93*
CC(C)C(=O)Nc1ccc(Sc2ccc(F)cc2)cc1 | 52* | -16 | 15 | 0 | -9 | 111 | 37*
CCOc1ccc2oc(C(=O)N(CCOC)c3c(N)n(CC(C)C)c(=O)[nH]c3=O)c(C)c2c1 | -2 | 14 | -7 | 0 | 24 | 78 | .
COc1ccc(CCNC(=O)C2CCCN(Cc3nc(-c4ccccc4C)oc3C)C2)cc1OC (stereo not given) | 59* | 11 | -6 | 0 | 1 | 103 | 8 | MPTP abs DR=18*;MPTP counter DR=35*
CCOC(=O)C1(CCOc2ccccc2)CCN(Cc2ccc(OC)c(COC)c2)CC1 | 86* | -8 | 2 | 0 | -13 | 98 | 74*
COC(=O)c1cccc(NC(=S)Nc2ccc(Cl)c(Cl)c2)c1 | 80* | 52 | 22 | 0 | -11 | 86 | 91*
O=C(Nc1ccccc1-c1nc2ccccc2[nH]1)c1ccc(S(=O)(=O)N2CCCCC2)cc1 | 50* | . | 8 | 0 | -1 | . | 28*
O=C(CSc1ncnc2ccccc12)c1ccc2c(c1)OCCO2 | 58* | 146 | 8 | 1 | -20 | 97 | 65*
S=C(Nc1cccc(Cl)c1)Nc1ccccc1Oc1ccccc1 | 91* | -13 | 24 | 0 | -28 | 82 | 110*
Cc1ccc(C(=O)NNC(=S)NC(=O)c2ccc(Cl)cc2)cc1 | 91* | 119 | 0 | 0 | 18 | 187 | 9
Cc1ccc(NC(N)=S)cc1C | 0 | 0 | -8 | 1 | -1 | 94 | .
O=C(CSc1nc2cc(Cl)ccc2o1)Nc1ccc(N2CCOCC2)cc1 | 51* | . | -4 | 0 | -13 | 91 | 68*
C(=N\NC1=NCCN1)/c1ccncc1 | -1 | -3 | -4 | 0 | -1 | 114 | .
Cc1cccc2c1N(C(=O)CN1C(=O)c3ccccc3C1=O)C(C)(C)c1ssc(=S)c1-2 | 0 | -6 | 18 | 0 | 0 | 106 | .
SMILES | MPTP block | SUMO Mot1 rescue | FAS-TE inh | aDG glyco up | Cardio protect | CR mimetic SO | Rh123 counter | others
COc1ccccc1NS(=O)(=O)c1cccc(NC(=O)Nc2cccc(Cl)c2)c1 | 81* | 19 | 26 | 5 | -8 | 114 | 76*
CCOC(=O)c1sc(NC(=O)c2cccc(S(=O)(=O)N3CCc4ccccc43)c2)c(C#N)c1C | 91* | 217 | 3 | 0 | -15 | 101 | 86*
COc1ccc(CC(NC(C)=O)C(=O)N2CCN(C(=O)Nc3ccc(Cl)cc3)CC2)cc1OC (stereo not given) | 55* | 566 | -3 | 0 | -4 | 77 | 73*
CCc1ccc(C2C(C#N)=C(N)SC(N)=C2C#N)s1 | 77* | 39 | -67 | 0 | -5 | 92 | 56*
COc1ccc2[nH]c(CN3CCC(CO)(CCOc4ccccc4)CC3)c(C)c2c1 | 66* | -3 | -1 | 4 | 11 | 111 | -16 | MPTP abs DR=5.8*;MPTP counter DR=>80
COc1ccc(C(CNC(=O)c2cccc(S(=O)(=O)N3CCCCC3)c2)N2CCCC2)cc1 (stereo not given) | -1 | -4 | -6 | 0 | 15 | 84 | .
CN(Cc1ccc(Cl)cc1)C(=O)c1ccc2ccccc2n1 | 0 | 168 | 3 | 0 | 1 | 99 | .
COc1ccccc1NC(=O)c1ccc(S(=O)(=O)N(C)c2ccccc2OC)cc1 | 0 | 8 | 22 | 0 | -6 | 103 | .
Cc1onc(-c2ccccc2)c1C(=O)NNC(=S)NC(=O)/C=C/c1ccccc1 | 93* | 7 | 7 | 0 | 1 | 97 | 5
CC1CCCN(CCOCCOc2ccc(Cl)cc2Br)C1 (stereo not given) | 59* | 174 | -1 | 1 | 1 | 106 | 1 | MPTP abs DR=i;MPTP counter DR=>80
Cn1ccc(C(=O)NC(=S)N2CCSCC2)n1 | 2 | -8 | -6 | 0 | 4 | 115 | .
CC(C)N1CC2(CC(c3ccccc3F)=NO2)CN1C(=O)c1ccc(C(C)(C)C)cc1 (stereo not given) | 2 | . | 19 | 0 | -31 | . | .
CCOC(=O)c1cc2c(c(-c3ccccc3)n1)[C@H](CCO)N(S(=O)(=O)C(C)(C)C)C2 | 1 | . | -5 | 0 | -6 | . | .
CSc1nc(-c2ccc(Cl)cc2Cl)[nH]c(=O)c1C#N | 88* | -3 | -4 | 0 | 2 | 122 | 89*
COc1cccc(-n2c(CN3CCN(c4ccc(C)cc4)C(C)C3)nc3ccc([N+](=O)[O-])cc3c2=O)c1 (stereo not given) | 2 | 1 | 50 | 0 | 2 | 92 | .
Cc1cccc(CC(C)NC(=O)CCc2nnc(-c3ccccc3)o2)n1 (stereo not given) | -1 | 18 | -2 | 0 | 5 | 92 | .
Cc1ccccc1C(=O)NNc1ccc([N+](=O)[O-])cc1 | 1 | -3 | 10 | 0 | 0 | 96 | .
Cc1c(Cl)cccc1NC(=S)NCc1ccccc1Cl | 84* | -2 | 10 | 0 | -16 | 110 | 94*
Cc1cc(Cl)ccc1NC(=S)NCc1ccc(Cl)cc1 | 84* | 27 | 13 | 0 | -18 | 123 | 99*
